Assay results from PubChem BioAssay AID1259318 (Sanford-Burnham Center for Chemical Genomics, 2017).
Out of some 370,000 compounds screened, about 3,000 (0.81%) were called active. The sample holds actives, similar compounds and a random draw of the others, so the mix is not that of the screen.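 Rule for the calls: active = activity above about 14% (limit read from the data; passing the limit was not always enough); inactive = the rest.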

biological target: Nuclear receptor subfamily 1 group D member 1 (Homo sapiens) (UniProt P20393); experiment: Rev-erbα–DNA interaction modulation – biochemical, FITC-DNA, fluorescence polarization, uHTS, primary screen (AID 1259318); details: Rev-erbα–FITC-DNA binding, 90 min, at 10 µM, hits give high values;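 note: 0% = DMSO wells with 35 nM protein and 100% = DMSO wells with 750 nM protein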
Sequence (P20393 whole entry, looked up): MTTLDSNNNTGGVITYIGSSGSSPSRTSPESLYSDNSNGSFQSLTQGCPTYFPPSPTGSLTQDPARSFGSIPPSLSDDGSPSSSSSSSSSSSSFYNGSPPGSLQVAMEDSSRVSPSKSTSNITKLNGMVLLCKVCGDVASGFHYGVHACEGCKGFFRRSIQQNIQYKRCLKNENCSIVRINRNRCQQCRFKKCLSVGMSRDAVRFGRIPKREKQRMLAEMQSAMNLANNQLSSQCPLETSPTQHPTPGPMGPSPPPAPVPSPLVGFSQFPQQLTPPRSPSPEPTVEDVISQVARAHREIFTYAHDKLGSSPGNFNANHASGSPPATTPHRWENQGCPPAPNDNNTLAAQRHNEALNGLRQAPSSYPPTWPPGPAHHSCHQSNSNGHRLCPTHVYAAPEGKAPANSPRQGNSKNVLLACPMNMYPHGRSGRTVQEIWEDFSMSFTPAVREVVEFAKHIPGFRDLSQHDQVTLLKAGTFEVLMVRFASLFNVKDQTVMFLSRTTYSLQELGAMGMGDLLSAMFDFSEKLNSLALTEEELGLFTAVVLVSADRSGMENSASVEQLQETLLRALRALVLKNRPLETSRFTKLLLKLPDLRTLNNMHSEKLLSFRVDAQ

| Compound | activity |
| --- | --- |
| COc1cc2c(cc1OC)[C@@H](Cc1cc(OC)c(OC)c(OC)c1)[N+](C)(CCCOC(=O)CC/C=C/CCC(=O)OCCC[N+]1(C)CCc3cc(OC)c(OC)cc3[C@H]1Cc1cc(OC)c(OC)c(OC)c1)CC2 (stereo partly drawn) | 4.74% (inactive) |
| Cc1cc(NC(=O)CSc2nc3cc(Cl)ccc3c(=O)n2Cc2ccco2)no1 | 20.1% (active) |
| COc1ccc(OCC(=O)Nc2cc(C)c(Cl)cc2OC)c([N+](=O)[O-])c1 | 1.26% (inactive) |
| O=C(CS(=O)(=O)c1cn(Cc2cccc(F)c2)c2ccccc12)N1CCCCC1 | -9.9% (inactive) |
| CCC(C)C1(C2CCCC2)NC(=O)NC1=O (stereo not drawn) | 16.3% (active) |
| O=C(CCn1c(=S)[nH]c2cc3c(cc2c1=O)OCO3)NCc1ccc(Cl)cc1 | 21.7% (active) |
| Cc1cc(Br)cn2c(Cc3ccccc3C(F)(F)F)c(C3CCCCC3)nc12 | -1.46% (inactive) |
| CCc1c(-c2ccc(F)cc2)ncn1Cc1cccc(-c2ccccc2)c1 | -5.19% (inactive) |
| Cn1cnc([N+](=O)[O-])c1Sc1n[nH]c(N)n1 | -0.66% (inactive) |
| Cc1cc(=O)oc(C)c1C(=O)NC1CC(C)(C)NC(C)(C)C1 | -3.78% (inactive) |
| Cc1cccc(NC(=O)CSc2nc3c(c(=O)[nH]2)CCC3)c1C | -4.62% (inactive) |
| CS(=O)(=O)c1ccc(-c2nnn(CC(=O)Nc3ccc4c(c3)OCCO4)n2)cc1 | 6.46% (inactive) |
| CCn1c(=O)cc(SCC(=O)NCCC2=CCCCC2)c2ccccc21 | -0.99% (inactive) |
| O=C(NCc1cccnc1)c1ccc(CS(=O)(=O)c2ccc(Br)cc2)o1 | -2.47% (inactive) |
| CCN1CCN(C(=O)Cn2nc(C)n3c(cc4c(OC)cccc43)c2=O)CC1 | -9.03% (inactive) |
| CCCc1cc(=S)n2c([nH]c3ccccc32)c1C#N | -0.23% (inactive) |
| CCCN(CCC)CCCNC(=O)CNC(=O)c1nn(-c2ccc(OC)cc2)c(=O)c2ccccc12 | 2.42% (inactive) |
| COc1ccc2[nH]c(C(=O)Nc3ccccc3Cl)cc2c1 | 49.3% (active) |
| S=C1Nc2cc(Cl)ccc2Sc2ccccc21 | -3.11% (inactive) |
| COC(=O)c1c(NC(C)=O)sc(C(=O)Nc2ccccc2OC)c1C | 32.9% (active) |
| O=[N+]([O-])c1ccc(NCCCO)c(C(F)(F)F)c1 | -1.69% (inactive) |
| CCCCCC1CC(COc2ccccc2)OC1=O (stereo not drawn) | 3.77% (inactive) |
| CC(C)CC(=O)Nc1cc(C(F)(F)F)ccc1N1CCOCC1 | -4.25% (inactive) |
| Cc1[nH]c2ccccc2c1C(=O)c1cc([C@H](NC(=O)OC(C)(C)C)C(C)C)sc1N | 8.9% (inactive) |
| Cc1ccc(-n2c(SCC(=O)NCCC3=CCCCC3)nc3n[nH]c(C)c3c2=N)cc1Cl | 34.3% (active) |
| COc1cc2c(cc1NC(=O)CN1CCN(S(=O)(=O)c3ccc(F)cc3)CC1)oc1ccccc12 | 14.1% (active) |

| Compound | activity |
| --- | --- |
| CC(C)C(C#CC1CC1)N(Cc1ccc2c(c1)OCO2)C(N)=NC(=O)/C=C/c1cccc(C(F)(F)F)c1 (stereo not drawn) | -2.7% (inactive) |
| CC(=O)C1(C(=O)Nc2nccs2)CC(c2ccccc2C(F)(F)F)=NO1 (stereo not drawn) | 2.17% (inactive) |
| CCOc1ccc(-n2c(SCC(=O)Nc3cc(C)c(NC(=O)c4ccccc4)cc3OC)nnc2-c2cccc(Cl)c2)cc1 | -3.54% (inactive) |
| CCN(CC)c1ccc(NC(=O)CN2CCN(c3ccccn3)CC2)cc1 | -0.51% (inactive) |
| CCc1ccc(C(=O)NNC(=O)C2CCN(c3ncnc4sc(C)c(C)c34)CC2)cc1 | -5.39% (inactive) |
| COc1cc(OC)cc(C(=O)NCCSCc2ccc(Cl)cc2)c1 | -1.8% (inactive) |
| CCSc1nnc(SCC(=O)NNC(=O)c2ccccc2F)s1 | -6.25% (inactive) |
| Cc1cc(=O)oc(C)c1C(=O)N1CCCCC1 | 20.1% (active) |
| O=C(COC(=O)c1cccc(Cl)c1)Nc1ccc2[nH]c(=O)[nH]c2c1 | -0.59% (inactive) |
| CC(C)C[C@@H]1Cc2[nH][nH]c(=O)c2[C@H](CCc2ccccc2)O1 | -3.25% (inactive) |
| Cc1ccc(-c2nc(CS(=O)CC(=O)N3CCN(c4ncccn4)CC3)c(C)o2)cc1 (stereo not drawn) | 4.76% (inactive) |
| Cc1cc(Br)cn2c(Cc3ccccc3C(F)(F)F)c(-c3ccc(C#N)cc3)nc12 | 16.1% (inactive) |
| Cc1cc(NC(=O)CSc2nnc(-c3ccc(Cl)s3)o2)no1 | 6.3% (inactive) |
| Fc1ccc(CNc2nc3ccccc3n3nnnc23)cc1 | 40.6% (active) |
| O=S(=O)(c1cccs1)N1CCCc2nc(-c3ccc(Br)cc3)ccc21 | 1.38% (inactive) |
| COc1nc(-c2ccc(Cl)cc2)ccc1-c1noc(-c2cccs2)n1 | 56.6% (active) |
| CC1(Cc2cccc(C#N)c2)C(=O)Nc2ccc(-c3cccc(C(F)(F)F)c3)cc21 (stereo not drawn) | 0.78% (inactive) |
| O=C(COC(=O)Cn1cnc2ccccc21)Nc1cccc2c1C(=O)c1ccccc1C2=O | -19.3% (inactive) |
| O=S(=O)(c1ccc(Br)cc1)c1nc(-c2ccccc2)oc1NCc1cccnc1 | 27.6% (active) |
| COc1cccc(N2CCN(CC(=O)N(C)Cc3ccc(F)cc3)CC2)c1 | -5.17% (inactive) |
| CC(C)CCn1c(CN(C)Cc2ccccc2)nc2c1c(=O)n(C)c(=O)n2C | 3.74% (inactive) |
| O=C(CC1SC(=Nc2ccccc2)N(Cc2ccccn2)C1=O)Nc1cccc(Cl)c1 (stereo not drawn) | 1.93% (inactive) |
| COc1ccc(S(=O)(=O)N2CCOCC2)cc1NC(=O)CSc1ncnc2ccccc12 | -2.02% (inactive) |
| CCC1(C)NC(=O)N(CC(=O)N2CCN(c3cccc(Cl)c3)CC2)C1=O (stereo not drawn) | -2.92% (inactive) |
| O=C(Nc1cccnc1)c1noc2c1CCCCC2 | 0.99% (inactive) |
| CC1(C)CC2CC(C)(CN2c2ncnc3ccc(Br)cc23)C1 (stereo not drawn) | 20.4% (active) |

| Compound | activity |
| --- | --- |
| CCCCNC(=O)CSc1nccn1Cc1ccccc1 | -5.53% (inactive) |
| CCOc1ccc(NC(=O)CSc2nncn2C)cc1 | 3.05% (inactive) |
| C=CCNC(=O)C12CC3CC(C1)CC(C(=O)NCC=C)(C3)C2 | 1.74% (inactive) |
| O=C(NC1CCC1)c1ccc(C#Cc2cccc(F)c2)c[n+]1[O-] | 1.34% (inactive) |
| Cc1ccc(C2=Nc3c(ccc4ccccc34)C(c3ccncc3)=NN2)cc1 | 3.5% (inactive) |
| C#CCN(N(C)c1ncc(C(F)(F)F)cc1Cl)S(=O)(=O)c1ccc2ccccc2c1 | 7.14% (inactive) |
| Cc1c[nH]c2cccc(-c3ccc(Cl)cc3)c12 | 4.69% (inactive) |
| COc1ccc(CNC(=O)COC(=O)/C=C/c2ccc(S(=O)(=O)N3CCOCC3)cc2)cc1 | -0.37% (inactive) |
| CCn1c(SCC(C)=O)nc2sc3c(c2c1=O)CCCC3 | -1.07% (inactive) |
| COc1ccc(-n2c(COc3ccc(C)cc3)nnc2SCC(=O)Nc2ccc(Oc3ccccc3)cc2)cc1 | -3.25% (inactive) |
| COc1ccc(Cc2nnc(NC(=O)c3ccc(OC)cc3OC)s2)cc1 | 45.2% (active) |
| FC(F)(F)c1cccc(NC(=S)OC2CCC23CCC(c2ccccc2)CC3)c1 (stereo not drawn) | 5.79% (inactive) |
| O=C(CCc1nnc2ccc(NCc3ccccc3Cl)nn12)NCC1CCN(C2CCCC2)C1 (stereo not drawn) | -21.6% (inactive) |
| COC(=O)[C@]12CCCCC=C1N(Cc1ccccc1)C(=O)[C@H](CC(=O)NCc1ccc(C)o1)C2 | -2.87% (inactive) |
| CCC(=O)O[C@]1(C(=O)CCl)[C@@H](C)CC2C3CCC4=CC(=O)C=C[C@]4(C)[C@@]3(F)[C@@H](O)C[C@@]21C (stereo partly drawn) | 0.94% (inactive) |
| C=C(C)C1CC=C(C)/C(=N\NC(=O)CNc2ccccc2OC)C1 (stereo not drawn) | 28.5% (active) |
| O=C1Nc2ccccc2C1=NN=Cc1ccco1 | -0.74% (inactive) |
| Cc1nn2cc(-c3ccc(Cl)cc3)cnc2c1Br | 5.5% (inactive) |
| CCN(CC)S(=O)(=O)c1ccc(C(=O)N2CCN(C3=NS(=O)(=O)c4ccccc43)CC2)cc1 | -1.88% (inactive) |
| CN1C(=O)c2cccc3c(N)ccc(c23)C1=O | 275% (active) |
| CCOC(=O)c1cc(S(=O)(=O)NCCc2ccc(OC)c(OC)c2)cn1C | 1.86% (inactive) |
| Cc1cc(C(=O)OCC(=O)Nc2ccc(F)c(F)c2)c(C)o1 | 4.64% (inactive) |
| COc1ccc(C(=O)OCc2cc(=O)n3ccsc3n2)cc1F | 3.21% (inactive) |
| COc1ccc(-n2c(SCC(=O)Nc3ccccc3-c3ccccc3)nnc2-c2cccnc2)cc1 | -5.08% (inactive) |
| COc1ccccc1NC(=O)c1c(Br)cnn1C | 2.04% (inactive) |
| CCOc1ccc(C2NC(=S)NC3=C2CCc2ccccc23)cc1 (stereo not drawn) | 7.82% (inactive) |

| Compound | activity |
| --- | --- |
| O=C1CC(c2cccc(F)c2)C2=C(CCCC2=O)N1 (stereo not drawn) | 1.68% (inactive) |
| c1ccc(-c2ccnc3nc(-n4cccc4)nn23)cc1 | -4.06% (inactive) |
| CC[C@H](NC(=O)[C@H](Cc1ccccc1)NC(=O)[C@H]1O[C@@H](n2cnc3c(=O)[nH]c(N)nc32)[C@H](O)[C@@H]1O)c1ccccc1 | 1.57% (inactive) |
| Cc1cc(NC(=O)CSC2=NS(=O)(=O)c3cc(Cl)ccc3N2)no1 | -5.75% (inactive) |
| N#C/C(C(=O)N1CCOCC1)=C1/SC(Cc2ccc(F)cc2)C(=O)N1c1ccccc1 (stereo not drawn) | 5.35% (inactive) |
| CCC[C@H]1C(=O)CC[C@@]23CCCN2C(=O)CCC[C@@H]13 | -1.54% (inactive) |
| Cc1cc(Br)ccc1NC(=O)c1cnc(N2CCN(c3ccccn3)CC2)c2ccccc12 | 0.52% (inactive) |
| COCCN1CCn2c(nc3cc(NS(C)(=O)=O)ccc32)C1 | -3.86% (inactive) |
| O=C(O)c1ccn(COc2ccc(Br)cc2)n1 | -0.74% (inactive) |
| CCC(=O)Nc1ccc2c(c1)C(=O)N(C)[C@@H]1CC[C@@H](CC(=O)NCCc3ccccc3)O[C@H]1CO2 | 15.2% (inactive) |
| CSc1ccccc1C(=O)OCC(=O)N1CCN(C(C)=O)CC1 | -6.48% (inactive) |
| O=C(N/N=C/c1ccc(OCC2COCCO2)cc1)c1ccc(Br)cc1 (stereo not drawn) | -0.42% (inactive) |
| Clc1ccc(-n2c(COc3ccccc3)nnc2SCc2nc3ccccc3[nH]2)cc1 | -0.37% (inactive) |
| CCOC(=O)c1ccc(NC(=S)N2CCN(c3ccccn3)CC2)cc1 | 26.1% (active) |
| CC(=O)C1=C(C)N(Cc2ccc(Cl)cc2)C(=S)NC1c1ccc(F)cc1 (stereo not drawn) | 0.1% (inactive) |
| CCCCNc1c(-c2cccc(Sc3ccc(OC)cc3)c2)nc2ccccn12 | -0.18% (inactive) |
| COc1ccccc1NC(=O)COC(=O)CNC(=O)C1CCCCC1 | -2.69% (inactive) |
| COc1ccc(S(=O)(=O)N2CCOCC2)cc1C(=O)NC1CCCCC1 | -1.23% (inactive) |
| CC(=O)c1cc(C#N)c(SCC(=O)Nc2nccs2)nc1C | 30.9% (active) |
| CCOC(=O)c1ccc(NC(=O)Cn2cnc3cc(C)c(C)cc32)cc1 | 1.51% (inactive) |
| C[C@@H]1CN([C@@H](C)CO)C(=O)c2cccc(NC(=O)Nc3cccc4ccccc34)c2O[C@H]1CN(C)S(=O)(=O)c1ccccc1F | -2.31% (inactive) |
| Cc1[nH]c2ccccc2c1SCC(=O)Nc1nccs1 | 4.6% (inactive) |
| CCOc1ccc(NC(=O)CSc2ncnc3c2sc2ccccc23)cc1 | 298% (active) |
| O=C1c2ccccc2C(Nc2ccc3c(c2)OCCO3)N1Cc1ccco1 (stereo not drawn) | -1.18% (inactive) |
| O=C(O)CCCCC(=O)O | -0.86% (inactive) |
